PubChem BioAssay (NCATS)
Inconclusive results are not listed. Entries that show only a call come without a potency. Activity calls are given as the source filed them. The call rests on the fitted dose curve; in most records, active means well fitted inhibition curve with a large enough effect; inconclusive means small, poorly fitted or top-dose-only effect; inactive means flat fitted curve, though single readings scatter.

Tested on: MCC-26
Test: qHTS assay to identify novel small-molecules to repurpose for Merkel cell carcinoma treatment (AID 1296009); further: nearly all actives have a fitted effect of over 60% in size
Details: MCC and control cell lines, CellTiter-Glo viability, 72 h; series mostly up to 46 µM
Text: MCC is a rare and aggressive neuroendocrine skin cancer with limited treatment options. Approximately 80% of MCCs have the Merkel cell polyomavirus (MCPyV) DNA integrated into the host genome (virus-positive: VP-MCC) and viral oncogenes drive oncogenesis. The remaining MCCs are virus-negative (VN-MCC) and are caused by UV mutagenesis. To identify novel treatments for VP-MCC and/or VN-MCC we screened three VP-MCC cell lines (WAGA, MKL-1, MKL-2), three VN-MCC cell lines (MCC-13, MCC-26, UISO), and four immortalized, non-transformed control cell lines (HaCaT, HEK293T, CRL7250, NIH-3T3) against ~2,400 compounds in the NCGC Pharmaceutical Collection (NPC) and ~1,900 compounds in the Mechanism Interrogation PlatE (MiPE). Using cell viability as a readout (CellTiter-Glo assay) we found both overlapping and distinct drugs that can be repurposed for the treatment of VP-MCC and VN-MCC.
A high-throughput screen was conducted in 1536-well white flat bottom plates (Corning) on a Kalypsys robotic system. Cell lines WAGA, MKL-1, MKL-2, MCC-13, MCC-26, UISO, HaCaT, HEK293T, CRL7250, and NIH-3T3 were screened against 2 small molecule annotated drug libraries NPC and MIPE in dose response (8 and 11 pt. respectively) measuring cell viability after 72 hours of incubation. […] A 1,536 pintool (Kalypsys) was used to transfer 23 nL of compound in DMSO to the 1,536-well assay plates. After 72 hr incubation at 37 degree celsius, 2.5 uL of CellTiter-Glo (Promega) was dispensed into each well using a BiorapTR. Plates were incubated at room temperature for 10 min, transferred to a ViewLux (PerkinElmer) and the luminescence was recorded using an exposure time of 2 seconds. Relative luminescence units (RLUs) were normalized to in-plate controls (no cells as a positive (cytotoxicity) control, DMSO as negative control) and the normalized data was processed using NCATS in-house software.

**Q.** Which Potency does the source give for OC[C@H]1O[C@@H](n2cnc3c2NC=NC[C@@H]3O)C[C@H]1O here?
**A.** inactive

**Q.** For NC(=O)c1cnc(-c2ccc(C3(N)CCC3)cc2)c(-c2ccccc2)c1, which Potency is on record?
**A.** inactive

**Q.** For COc1ccc2cccc(CCNC(C)=O)c2c1, which Potency is on record?
**A.** inactive

**Q.** How did the Potency turn out when CC(C)NCC(O)COc1cccc2[nH]ccc12 (stereo not given) was run?
**A.** inactive

**Q.** How did the Potency turn out when Clc1ccc(C(c2ccc(Cl)cc2)n2cc[n+](CC(OCc3ccc(Cl)cc3Cl)c3ccc(Cl)cc3Cl)c2)cc1 (stereo not given) was run?
**A.** inactive

**Q.** How did the Potency turn out when CC(=O)CCCCn1c(=O)c2c(ncn2C)n(C)c1=O was run?
**A.** inactive

**Q.** With Clc1ccc(Cn2c(CN3CCCC3)nc3ccccc32)cc1 as the compound, how does the Potency read?
**A.** inactive

**Q.** Which Potency does the source give for Nc1ncnc2ccccc12 here?
**A.** inactive

**Q.** How did the Potency turn out when O=c1cc(-c2ccccc2)oc2cc(O)cc(O)c12 was run?
**A.** inactive

**Q.** CCOC(CN1C(=O)[C@](CC(=O)Nc2ccc(C)cc2)(NC(=O)Nc2ccc(C)cc2)c2ccccc21)OCC was tested. Which Potency did it give?
**A.** inactive

**Q.** Cn1c(N2CCCCS2(=O)=O)nc(C(=O)NCc2ccc(F)cc2)c(O)c1=O was tested. Which Potency did it give?
**A.** inactive

**Q.** Which Potency does the source give for CCOC(=O)O[C@]1(C(=O)OCCl)CC[C@@H]2[C@H]3CCC4=CC(=O)C=C[C@]4(C)[C@@H]3[C@@H](O)C[C@@]21C here?
**A.** inactive

**Q.** For CCn1cc(C(=O)O)c(=O)c2ccc(C)nc21, which Potency is on record?
**A.** inactive

**Q.** How did the Potency turn out when COC[C@@H](c1ccc(C(F)(F)F)cc1)N1CCN(C2(C)CCN(C(=O)c3c(C)ncnc3C)CC2)C[C@H]1C was run?
**A.** inactive

**Q.** Which Potency does the source give for N#Cc1ccc(NC(=O)Nc2ccccc2Br)c2n[nH]nc12 here?
**A.** inactive

**Q.** With O=C(NOCC(O)CO)c1cc(Br)c(F)c(F)c1Nc1ccc(I)cc1F (stereo not given) as the compound, how does the Potency read?
**A.** inactive

**Q.** For C[N+]1(C)[C@@H]2CC(OC(=O)[C@H](CO)c3ccccc3)C[C@H]1[C@H]1O[C@@H]12 (stereo not given in full), which Potency is on record?
**A.** inactive

**Q.** How did the Potency turn out when NC(=O)NN=Cc1ccc([N+](=O)[O-])o1 was run?
**A.** inactive

**Q.** Which Potency does the source give for COC1CCC(N(C(=O)C2CCC(C)CC2)c2cc(C3=CCCCC3)sc2C(=O)O)CC1 (stereo not given) here?
**A.** inactive

**Q.** COc1ccc(-c2coc3cc(O)cc(O)c3c2=O)cc1 was tested. Which Potency did it give?
**A.** inactive

**Q.** With O=C(O)CCc1nc(-c2ccccc2)c(-c2ccccc2)o1 as the compound, how does the Potency read?
**A.** inactive

**Q.** Which Potency does the source give for NC(=O)c1cccc(-c2cc(Nc3ccc(OC(F)(F)F)cc3)ncn2)c1 here?
**A.** inactive

**Q.** CN[C@@H](C)C(=O)N[C@H]1CN(C(=O)CC(C)C)CC[C@H]2CC[C@@H](C(=O)NC(c3ccccc3)c3ccccc3)N2C1=O was tested. Which Potency did it give?
**A.** inactive

**Q.** With CCNc1cc(NC2CCC(O)CC2)nc(Nc2ccc3c(ccn3Cc3ccccc3)c2)n1 (stereo not given) as the compound, how does the Potency read?
**A.** inactive

**Q.** With COc1cccc(-c2cc(=O)c3ccccc3o2)c1N as the compound, how does the Potency read?
**A.** inactive

**Q.** For O=c1ccn([C@@H]2O[C@H](CO)[C@H](O)[C@H]2O)c(=O)[nH]1, which Potency is on record?
**A.** inactive

**Q.** How did the Potency turn out when Cc1c[nH]c(C=C2C(=O)Nc3ccccc32)c1CCC(=O)O was run?
**A.** inactive

**Q.** How did the Potency turn out when Cc1ccc(Nc2cc(-c3cccc(N4C(=O)c5ccccc5C4=O)c3)ncn2)cc1NS(C)(=O)=O was run?
**A.** inactive

**Q.** For Cc1ccc([C@@H]2O[C@H](CO)[C@@H](O)[C@H](O)[C@@H]2O)cc1Cc1ccc(-c2ccc(F)cc2)s1, which Potency is on record?
**A.** inactive

**Q.** For CN(C)CCC=C1c2ccccc2COc2ccc(CC(=O)O)cc21, which Potency is on record?
**A.** inactive

**Q.** CC=CC[C@@H](C)C(=O)[C@H]1C(=O)N[C@@H](C(C)C)C(=O)N(C)CC(=O)N(C)[C@@H](CC(C)C)C(=O)N[C@@H](C(C)C)C(=O)N(C)[C@@H](CC(C)C)C(=O)N[C@@H](C)C(=O)N[C@H](C)C(=O)N(C)[C@@H](CC(C)C)C(=O)N(C)[C@@H](CC(C)C)C(=O)N(C)[C@@H](C(C)C)C(=O)N1C was tested. Which Potency did it give?
**A.** inactive

**Q.** How did the Potency turn out when C[N+](C)(C)CC(=O)O was run?
**A.** inactive

**Q.** Which Potency does the source give for CCOC1OC(=O)C[C@H]1NC(=O)[C@@H]1CCCN1C(=O)[C@@H](NC(=O)c1ccc(N)c(Cl)c1)C(C)(C)C (stereo not given in full) here?
**A.** inactive

**Q.** For CNC(=O)c1ccc2cc(C3(O)CCn4cncc43)ccc2c1 (stereo not given), which Potency is on record?
**A.** inactive

**Q.** For OC[C@H]1O[C@@H](Oc2cc(O)cc(C=Cc3ccc(O)cc3)c2)[C@H](O)[C@@H](O)[C@H]1O, which Potency is on record?
**A.** inactive

**Q.** Nc1ncnc2c1nc(Cl)n2[C@@H]1O[C@H](CO)[C@@H](O)[C@@H]1O was tested. Which Potency did it give?
**A.** inactive

**Q.** NCCS was tested. Which Potency did it give?
**A.** inactive

**Q.** For CCC(=O)NC[C@H](Cc1ccc(OCCc2nc(-c3ccccc3)oc2C)cc1)NC(C)=CC(=O)c1ccc(C(F)(F)F)cc1, which Potency is on record?
**A.** inactive

**Q.** CC(C)(Cc1ccc2ccccc2c1)NC[C@@H](O)COc1cccc(Cl)c1C#N was tested. Which Potency did it give?
**A.** inactive

**Q.** How did the Potency turn out when O=C1Nc2ccc(Cl)cc2C(C#CC2CC2)(C(F)(F)F)O1 (stereo not given) was run?
**A.** inactive
